Results on six compounds are retold here after ChEMBL document CHEMBL1961873, “Compounds: GSK PKIS; Assays: Nanosyn kinase panel” (2012).

In general, inhibition refers to the relative decrease from the control value, in per cent.

Assay [1] has as its target Mitogen-activated protein kinase 3 (Homo sapiens) (UniProt P27361). The following applies: at 1 µM.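 Further: values are mean percent inhibition of MAPK3.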
For assay [2], the target named is SRSF protein kinase 3 (Homo sapiens) (UniProt Q9UPE1). To be noted: at 0.1 µM.
Assay [3] has the same target. To be noted: at 1 µM.
Assay [4] deals with Mitogen-activated protein kinase 14 (Homo sapiens) (UniProt Q16539). The following applies: at 0.1 µM.
Assay [5] has the same target. The following applies: at 1 µM.
The target of assay [6] is Mitogen-activated protein kinase 11 (Homo sapiens) (UniProt Q15759). To be noted: at 0.1 µM.
Assay [7] shares this target. The following applies: at 1 µM.
In assay [8] the target is T1, Mitogen-activated protein kinase 13 (Homo sapiens) (UniProt O15264).
T1 sequence (whole entry): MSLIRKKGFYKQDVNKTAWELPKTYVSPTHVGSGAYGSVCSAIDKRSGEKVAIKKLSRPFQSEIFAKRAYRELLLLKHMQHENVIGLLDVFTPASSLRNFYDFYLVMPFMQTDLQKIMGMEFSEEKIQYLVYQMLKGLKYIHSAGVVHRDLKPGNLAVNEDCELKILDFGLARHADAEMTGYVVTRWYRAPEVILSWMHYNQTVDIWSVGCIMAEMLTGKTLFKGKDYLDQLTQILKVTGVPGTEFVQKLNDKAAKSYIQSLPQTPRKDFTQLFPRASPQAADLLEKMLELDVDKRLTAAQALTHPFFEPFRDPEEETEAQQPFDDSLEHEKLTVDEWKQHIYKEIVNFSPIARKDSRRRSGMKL
To be noted: at 0.1 µM.

The target of assay [9] is T1, Mitogen-activated protein kinase 13 (Homo sapiens). The following applies: at 1 µM.
Assay [10] deals with T2, Mitogen-activated protein kinase 12 (Homo sapiens) (UniProt P53778).
T2 sequence (whole entry): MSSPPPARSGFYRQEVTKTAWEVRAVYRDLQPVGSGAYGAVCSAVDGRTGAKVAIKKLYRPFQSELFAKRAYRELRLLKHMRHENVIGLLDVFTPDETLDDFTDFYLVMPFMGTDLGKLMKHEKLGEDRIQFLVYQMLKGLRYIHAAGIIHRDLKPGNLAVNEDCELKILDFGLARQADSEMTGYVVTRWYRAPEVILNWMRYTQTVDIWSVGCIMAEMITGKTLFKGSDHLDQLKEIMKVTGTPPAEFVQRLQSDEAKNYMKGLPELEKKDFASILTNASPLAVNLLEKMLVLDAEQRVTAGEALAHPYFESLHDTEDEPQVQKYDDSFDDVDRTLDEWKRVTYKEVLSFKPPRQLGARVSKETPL
To be noted: at 0.1 µM.

Assay [11] concerns the target T2, Mitogen-activated protein kinase 12 (Homo sapiens). The following applies: at 1 µM.
The target in assay [12] is SRSF protein kinase 1 (Homo sapiens) (UniProt Q96SB4). To be noted: at 0.1 µM.
Assay [13] shares this target. To be noted: at 1 µM.
Assay [14] addresses Phosphatidylinositol 4,5-bisphosphate 3-kinase catalytic subunit alpha isoform (Homo sapiens) (UniProt P42336). To be noted: at 0.1 µM.
Assay [15] shares this target. The following applies: at 1 µM.
For assay [16], the target named is T3, Phosphatidylinositol 4,5-bisphosphate 3-kinase catalytic subunit delta isoform (Homo sapiens) (UniProt O00329).
T3 sequence (whole entry): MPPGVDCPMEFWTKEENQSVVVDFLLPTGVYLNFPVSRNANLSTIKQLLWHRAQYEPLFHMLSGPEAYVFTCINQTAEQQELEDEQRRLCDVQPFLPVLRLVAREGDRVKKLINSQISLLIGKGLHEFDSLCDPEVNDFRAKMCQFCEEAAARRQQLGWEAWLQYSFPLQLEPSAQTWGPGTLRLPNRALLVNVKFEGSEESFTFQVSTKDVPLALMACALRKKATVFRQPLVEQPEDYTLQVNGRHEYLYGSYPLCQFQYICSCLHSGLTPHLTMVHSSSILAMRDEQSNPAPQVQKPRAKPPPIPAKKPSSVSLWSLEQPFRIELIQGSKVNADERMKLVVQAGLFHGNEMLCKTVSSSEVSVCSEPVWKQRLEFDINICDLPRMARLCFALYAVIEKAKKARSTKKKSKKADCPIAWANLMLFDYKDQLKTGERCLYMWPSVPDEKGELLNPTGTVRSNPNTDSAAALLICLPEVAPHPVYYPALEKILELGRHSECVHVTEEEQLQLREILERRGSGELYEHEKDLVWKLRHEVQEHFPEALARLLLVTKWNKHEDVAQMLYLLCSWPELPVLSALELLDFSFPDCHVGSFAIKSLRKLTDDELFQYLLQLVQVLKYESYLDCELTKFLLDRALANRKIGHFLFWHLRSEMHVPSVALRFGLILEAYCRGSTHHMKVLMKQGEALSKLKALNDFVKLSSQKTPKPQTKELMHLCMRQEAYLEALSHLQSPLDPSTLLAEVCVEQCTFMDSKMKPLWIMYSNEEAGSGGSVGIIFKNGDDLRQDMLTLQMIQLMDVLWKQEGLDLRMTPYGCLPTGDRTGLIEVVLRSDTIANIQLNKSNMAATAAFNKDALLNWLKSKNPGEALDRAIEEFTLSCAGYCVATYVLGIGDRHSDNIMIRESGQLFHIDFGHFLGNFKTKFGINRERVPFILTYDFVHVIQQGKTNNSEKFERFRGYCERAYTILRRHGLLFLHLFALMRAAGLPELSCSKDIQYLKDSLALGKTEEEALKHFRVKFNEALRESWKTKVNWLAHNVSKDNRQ
The following applies: at 0.1 µM.

Assay [17] concerns the target T3, Phosphatidylinositol 4,5-bisphosphate 3-kinase catalytic subunit delta isoform (Homo sapiens). The following applies: at 1 µM.
Assay [18] addresses Phosphatidylinositol 4-kinase beta (Homo sapiens) (UniProt Q9UBF8). The following applies: at 0.1 µM.
Assay [19] shares this target. To be noted: at 1 µM.
The target of assay [20] is Sphingosine kinase 1 (Homo sapiens) (UniProt Q9NYA1). To be noted: at 0.1 µM.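 Further: mean percent inhibition of SPHK1 activity, measured within the GSK PKIS screening panel.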
Sequence of Sphingosine kinase 1 (Homo sapiens) (Q9NYA1 whole entry): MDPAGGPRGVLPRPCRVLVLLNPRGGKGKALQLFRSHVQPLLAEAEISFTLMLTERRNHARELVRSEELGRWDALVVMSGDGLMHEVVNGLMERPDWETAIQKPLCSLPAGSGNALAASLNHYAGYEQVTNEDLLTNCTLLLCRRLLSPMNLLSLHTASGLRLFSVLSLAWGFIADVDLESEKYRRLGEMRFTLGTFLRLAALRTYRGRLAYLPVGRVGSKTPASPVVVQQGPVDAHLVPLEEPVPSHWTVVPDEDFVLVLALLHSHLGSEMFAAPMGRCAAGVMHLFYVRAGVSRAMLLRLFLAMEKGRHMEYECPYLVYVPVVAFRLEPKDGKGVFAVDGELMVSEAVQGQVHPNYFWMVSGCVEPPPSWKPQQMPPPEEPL

Sequence of Mitogen-activated protein kinase 3 (Homo sapiens) (P27361 whole entry): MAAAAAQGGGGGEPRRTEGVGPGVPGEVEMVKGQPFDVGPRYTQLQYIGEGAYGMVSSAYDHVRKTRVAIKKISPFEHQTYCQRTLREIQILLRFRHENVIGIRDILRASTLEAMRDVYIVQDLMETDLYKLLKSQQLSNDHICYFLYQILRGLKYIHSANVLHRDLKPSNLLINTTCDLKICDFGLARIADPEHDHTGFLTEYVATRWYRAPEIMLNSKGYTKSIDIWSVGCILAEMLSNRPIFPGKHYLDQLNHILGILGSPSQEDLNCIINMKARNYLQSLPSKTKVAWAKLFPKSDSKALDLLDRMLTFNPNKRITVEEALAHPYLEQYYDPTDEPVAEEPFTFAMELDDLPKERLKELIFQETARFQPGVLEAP
Sequence of SRSF protein kinase 1 (Homo sapiens) (Q96SB4 whole entry): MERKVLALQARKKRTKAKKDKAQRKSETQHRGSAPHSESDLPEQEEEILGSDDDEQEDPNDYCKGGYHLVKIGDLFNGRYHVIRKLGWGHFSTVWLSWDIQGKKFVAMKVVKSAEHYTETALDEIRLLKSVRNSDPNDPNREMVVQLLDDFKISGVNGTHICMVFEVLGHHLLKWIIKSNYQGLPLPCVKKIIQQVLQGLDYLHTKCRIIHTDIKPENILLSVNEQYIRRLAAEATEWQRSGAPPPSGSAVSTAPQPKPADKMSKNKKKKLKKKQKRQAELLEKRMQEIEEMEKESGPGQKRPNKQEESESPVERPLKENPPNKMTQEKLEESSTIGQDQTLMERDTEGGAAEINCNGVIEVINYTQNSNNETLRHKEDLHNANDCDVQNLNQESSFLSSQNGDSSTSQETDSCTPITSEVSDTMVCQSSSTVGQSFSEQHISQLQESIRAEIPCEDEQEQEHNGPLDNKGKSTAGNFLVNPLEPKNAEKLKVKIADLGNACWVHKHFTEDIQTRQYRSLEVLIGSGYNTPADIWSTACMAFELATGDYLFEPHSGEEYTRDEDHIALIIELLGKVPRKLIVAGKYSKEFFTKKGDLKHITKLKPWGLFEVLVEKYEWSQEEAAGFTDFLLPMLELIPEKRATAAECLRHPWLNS
Sequence of SRSF protein kinase 3 (Homo sapiens) (Q9UPE1 whole entry): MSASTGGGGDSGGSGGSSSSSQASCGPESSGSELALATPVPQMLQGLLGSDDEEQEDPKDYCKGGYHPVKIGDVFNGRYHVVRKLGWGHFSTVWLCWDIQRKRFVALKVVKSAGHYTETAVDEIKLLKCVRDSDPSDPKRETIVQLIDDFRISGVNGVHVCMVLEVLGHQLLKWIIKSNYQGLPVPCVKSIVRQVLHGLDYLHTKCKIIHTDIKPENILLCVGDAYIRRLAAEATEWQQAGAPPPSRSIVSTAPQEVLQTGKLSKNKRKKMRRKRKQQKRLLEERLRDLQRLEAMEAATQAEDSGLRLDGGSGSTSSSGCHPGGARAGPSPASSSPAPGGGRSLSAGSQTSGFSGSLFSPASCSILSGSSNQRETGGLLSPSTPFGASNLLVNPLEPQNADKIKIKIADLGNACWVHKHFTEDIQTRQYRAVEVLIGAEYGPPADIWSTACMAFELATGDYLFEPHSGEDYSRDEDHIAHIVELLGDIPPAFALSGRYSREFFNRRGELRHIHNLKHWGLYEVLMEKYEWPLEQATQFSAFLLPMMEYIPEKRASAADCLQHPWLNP
Sequence of Mitogen-activated protein kinase 14 (Homo sapiens) (Q16539 whole entry): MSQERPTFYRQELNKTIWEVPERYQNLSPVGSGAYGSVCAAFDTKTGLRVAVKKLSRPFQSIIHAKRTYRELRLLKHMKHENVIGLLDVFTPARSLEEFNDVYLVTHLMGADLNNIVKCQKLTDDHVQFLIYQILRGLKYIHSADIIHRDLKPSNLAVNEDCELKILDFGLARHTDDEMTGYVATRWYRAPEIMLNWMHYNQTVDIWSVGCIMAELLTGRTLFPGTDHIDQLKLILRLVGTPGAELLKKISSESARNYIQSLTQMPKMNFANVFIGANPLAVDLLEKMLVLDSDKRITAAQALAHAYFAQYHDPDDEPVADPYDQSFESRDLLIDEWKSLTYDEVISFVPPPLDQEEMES
Sequence of Phosphatidylinositol 4,5-bisphosphate 3-kinase catalytic subunit alpha isoform (Homo sapiens) (P42336 whole entry, canonical isoform): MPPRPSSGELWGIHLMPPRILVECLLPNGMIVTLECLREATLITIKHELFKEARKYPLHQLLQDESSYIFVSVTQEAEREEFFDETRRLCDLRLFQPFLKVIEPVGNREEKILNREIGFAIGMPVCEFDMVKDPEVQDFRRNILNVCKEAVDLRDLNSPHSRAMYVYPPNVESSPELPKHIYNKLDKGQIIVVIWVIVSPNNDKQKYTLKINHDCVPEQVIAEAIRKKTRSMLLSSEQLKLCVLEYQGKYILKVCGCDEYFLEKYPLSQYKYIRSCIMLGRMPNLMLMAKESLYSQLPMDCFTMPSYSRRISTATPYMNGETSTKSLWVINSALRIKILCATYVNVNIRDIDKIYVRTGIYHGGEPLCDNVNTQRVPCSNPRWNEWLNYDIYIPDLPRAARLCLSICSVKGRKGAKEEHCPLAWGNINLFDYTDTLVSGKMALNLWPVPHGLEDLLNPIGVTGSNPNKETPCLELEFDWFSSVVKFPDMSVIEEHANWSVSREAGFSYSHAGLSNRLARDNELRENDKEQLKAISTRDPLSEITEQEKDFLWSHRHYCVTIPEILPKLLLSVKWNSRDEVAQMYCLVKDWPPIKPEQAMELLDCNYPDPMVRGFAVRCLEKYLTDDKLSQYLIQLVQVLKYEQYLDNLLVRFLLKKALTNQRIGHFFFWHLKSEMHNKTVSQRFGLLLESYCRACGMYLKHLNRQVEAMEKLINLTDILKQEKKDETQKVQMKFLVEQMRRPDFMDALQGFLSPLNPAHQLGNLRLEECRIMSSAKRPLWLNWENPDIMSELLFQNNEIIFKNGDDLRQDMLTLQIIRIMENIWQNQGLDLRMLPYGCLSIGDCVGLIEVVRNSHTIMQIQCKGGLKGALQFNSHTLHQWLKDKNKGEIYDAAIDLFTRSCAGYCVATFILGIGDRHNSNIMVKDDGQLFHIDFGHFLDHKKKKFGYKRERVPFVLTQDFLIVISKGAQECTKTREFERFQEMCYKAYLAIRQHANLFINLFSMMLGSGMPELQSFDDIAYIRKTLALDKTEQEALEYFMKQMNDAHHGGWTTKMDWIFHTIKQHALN
Sequence of Mitogen-activated protein kinase 11 (Homo sapiens) (Q15759 whole entry): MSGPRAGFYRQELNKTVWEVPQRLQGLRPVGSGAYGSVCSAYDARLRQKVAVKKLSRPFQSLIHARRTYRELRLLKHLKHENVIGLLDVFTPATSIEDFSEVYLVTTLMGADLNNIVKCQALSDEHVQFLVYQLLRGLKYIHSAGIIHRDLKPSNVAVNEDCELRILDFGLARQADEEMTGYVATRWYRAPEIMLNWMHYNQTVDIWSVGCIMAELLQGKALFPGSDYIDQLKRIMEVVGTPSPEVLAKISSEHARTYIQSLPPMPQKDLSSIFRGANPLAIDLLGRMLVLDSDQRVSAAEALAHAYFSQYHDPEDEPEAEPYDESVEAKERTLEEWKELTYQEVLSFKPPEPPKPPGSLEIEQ
Sequence of Phosphatidylinositol 4-kinase beta (Homo sapiens) (Q9UBF8 2-816 limits assumed): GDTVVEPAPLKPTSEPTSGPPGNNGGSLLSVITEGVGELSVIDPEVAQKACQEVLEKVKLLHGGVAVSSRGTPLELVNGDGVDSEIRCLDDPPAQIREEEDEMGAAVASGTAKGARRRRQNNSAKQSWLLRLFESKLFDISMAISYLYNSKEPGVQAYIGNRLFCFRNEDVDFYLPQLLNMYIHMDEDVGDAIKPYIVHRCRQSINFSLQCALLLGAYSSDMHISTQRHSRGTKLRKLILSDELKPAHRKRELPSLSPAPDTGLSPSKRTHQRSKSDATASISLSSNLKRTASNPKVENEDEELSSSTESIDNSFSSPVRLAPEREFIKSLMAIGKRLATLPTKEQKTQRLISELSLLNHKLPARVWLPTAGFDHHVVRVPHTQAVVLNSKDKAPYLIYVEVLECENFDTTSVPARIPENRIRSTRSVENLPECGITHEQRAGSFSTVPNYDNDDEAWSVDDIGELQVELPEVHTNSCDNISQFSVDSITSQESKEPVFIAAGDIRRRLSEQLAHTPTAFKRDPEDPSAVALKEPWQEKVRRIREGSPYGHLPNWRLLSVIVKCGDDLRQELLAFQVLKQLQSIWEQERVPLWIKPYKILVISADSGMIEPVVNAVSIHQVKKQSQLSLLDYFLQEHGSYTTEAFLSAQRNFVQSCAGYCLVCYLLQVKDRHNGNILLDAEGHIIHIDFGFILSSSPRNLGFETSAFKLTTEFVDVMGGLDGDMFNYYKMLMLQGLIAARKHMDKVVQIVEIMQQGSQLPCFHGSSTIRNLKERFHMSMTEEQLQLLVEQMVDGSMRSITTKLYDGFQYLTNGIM

`COc1ccc(-c2nn3ncccc3c2-c2ccnc(Nc3ccc(Cl)c(C(F)(F)F)c3)n2)cc1`: the inhibition in assay [1] is 4.01%; in assay [2], -2.03%; in assay [3] it was -0.79%; in [4] it was 4.58%; in assay [5], 36.1%; in [6] it was 2.93%. Moreover, the inhibition in assay [7] was 16.8%; in assay [8], 0.64%; in assay [9] it was 1.01%; in assay [10], 1.67%; in assay [11], 0.36%; in [12], -1.95%. For the same compound, the inhibition in assay [13] was -0.38%; in assay [14], 1%; in [15] it was 10.4%; in [16] it was -0.59%; in [17], 2.57%; in assay [18] it was -1.86%. The values for the inhibition in assay [19] and in [20] were 0.08% and 19.3%, respectively.
For `COc1cccc(-n2ncc3c(N/N=C/c4cccc(F)c4)ncnc32)c1`, the inhibition in assay [1] is 0.85%; in assay [2] it was -2.57%; in assay [3] it was -3.83%; in [4], -0.34%; in assay [5] it was 5.39%; in [6] it was 3.19%. The inhibition in assay [7] is 0%; in [8], 2.14%; in [9], 6.21%; in assay [10], 4.04%; in [11], 2.67%; in assay [12], -1.75%. Further, the inhibition in assay [13] is -2.37%; in [14], 2.47%; in [15], 4.79%; in [16], 2.15%; in [17] it was 5.82%; in assay [18], 2.02%. The figures for the inhibition in assay [19] and in assay [20] were -7.13% and -0.37%, respectively.
As for `CCCN1CCC=C(c2ccc(Nc3nc(Nc4ccccc4C(N)=O)c4cc[nH]c4n3)c(C)c2)C1`, the inhibition in [1] was 11.3%; in assay [2], 4.11%; in assay [3], 12.7%; in [4], 4.64%; in assay [5], 7.87%; in assay [6] it was 2.75%. Besides, the inhibition in assay [7] was 7.8%; in [8], 4.35%; in assay [9] it was 8.15%; in assay [10], 3.52%; in [11] it was 6.14%; in [12], -2.75%. In addition, the inhibition in [13] was 12%; in assay [14], 4.1%; in [15], 19.9%; in assay [16], 1.79%; in [17] it was 17.8%; in [18], -1.7%. Moreover, the inhibition was -0.01% in assay [19] and 0.57% in assay [20].
Turning to `CNC(=O)c1cncc(/C=C/c2c(Cl)cccc2Cl)c1`, the inhibition is 3.8% in assay [1]; 2.22% in assay [2]; 0.6% in assay [3]; 6.41% in assay [4]; 8.04% in [5]; 2.44% in assay [6]. The inhibition is 4.25% in assay [7]; 3.64% in assay [8]; 5.05% in [9]; 3.45% in assay [10]; 6.19% in [11]; -3.5% in assay [12]. For the same compound, the inhibition is -0.45% in assay [13]; 2.99% in [14]; 2.83% in [15]; 0.54% in assay [16]; 0.66% in [17]; -0.69% in [18]. Also, the inhibition was 2.57% in assay [19] and -1.45% in assay [20].
On to `Nc1nc(-c2ccc3c(c2)C(=Cc2cc(Br)c(O)c(Br)c2)C(=O)N3)cs1`, for which the inhibition is 1.82% in assay [1]; -2.97% in [2]; -1.79% in [3]; 1.75% in assay [4]; -0.33% in assay [5]; -2.08% in assay [6]. For the same compound, the inhibition was 2.83% in [7]; -2.1% in assay [8]; -1.28% in assay [9]; -1.72% in assay [10]; -1.45% in assay [11]; 1.08% in assay [12]. Besides, the inhibition in [13] is 1.39%; in assay [14] it was 0.41%; in assay [15], 24.5%; in assay [18], 36.1%; in assay [19] it was 71.6%; in [20], 2.04%.
Consider `Cc1nnc(-c2ccc(C)c(-c3ccc(C(=O)Nc4cccc(C#N)c4)cc3)c2)o1`, for which the inhibition in [1] is 5.78%; in assay [2], -2.92%; in [3], -1.26%; in [6], 5.2%; in [7] it was 22.9%; in [8], 3.5%. Besides, the inhibition in [9] is 1.58%; in assay [10] it was -0.3%; in assay [11] it was 1.19%; in [12], -1.96%; in assay [13] it was -1.67%; in [14] it was 2.12%. Also, the inhibition was 1.71% in assay [15]; 1.98% in [16]; 1.12% in assay [17]; -1.86% in assay [18]; 0.49% in assay [19]; -2.17% in [20].
